# From PubChem
# In the library only some 3.3% were active in any assay of this set; here they are far more common.
# RE007 growth inh: less growth of the S. pombe RE007 Vpr strain; S. pombe RE007 Vpr strain, BacTiter-Glo ATP luminescence, 24 h; Potency, µM (top dose mostly 92.2 µM), for the others: at the highest dose activity change, negative = less growth, hits mostly inhibitors; 360,000 tested, 0.21% active; active = well fitted falling curve with a large enough effect; inconclusive = small, poorly fitted or top-dose-only effect; inactive = no such curve, though single readings can be large or run the other way; note: nearly all actives have a fitted effect of over 50% in size
#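 Fission yeast RE007 carrying one integrated HIV-1 vpr copy, seeded at OD 0.01 in PMG+AL medium with 23 nL pinned compound. Grown 24 h at 30 degrees; viability read by BacTiter-Glo luminescence after 5 min.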
# Sm TGR inh: blocks Schistosoma mansoni thioredoxin glutathione reductase; AID 485364; Potency, µM (highest dose often 114 µM), inactives show top-dose activity change, negative = inhibition, actives largely listed as inhibitors; Q962Y6; 360,000 tested, 3% active; purified TGR, DTNB reduction, TNB absorbance 405 nm; note: nearly all actives have a fitted effect of over 60% in size
#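 First, TGR (20 nM dispensed) and NADPH were mixed with compound. Second, a 15 min room-temperature incubation followed. Third, further NADPH and then DTNB were added to start the reaction. Finally, TNB absorbance was monitored kinetically.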
# Tb PYK inh: inhibitors of Trypanosoma brucei pyruvate kinase; TbPYK enzyme, Kinase-Glo Plus ATP luminescence, 45 min; Potency, µM (top dose mostly 76.8 µM), inactives show at the top dose activity, negative = inhibition, hits mostly inhibitors; 410,000 tested, 0.12% active; note: nearly all actives have a fitted effect of over 50% in size
#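 In this concentration-response screen, enzyme-free wells defined baseline while DMSO plates tracked drift. Each reaction combined TbPYK, substrate, compound and 130 uM ADP for 45 min at room temperature. Kinase-Glo Plus luminescence gave the signal.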
# Giardia FBPA inh-1: inhibitors of Giardia lamblia fructose-1,6-bisphosphate aldolase; A8B2U2; purified Giardia FBPA; Potency, µM (top dose mostly 59.6 µM), for inactives: at the highest dose activity, negative = inhibition, usual class: inhibitors; 290,000 tested, 0.71% active; note: nearly all actives have a fitted effect of over 55% in size
# Target sequence (A8B2U2 whole entry, looked up): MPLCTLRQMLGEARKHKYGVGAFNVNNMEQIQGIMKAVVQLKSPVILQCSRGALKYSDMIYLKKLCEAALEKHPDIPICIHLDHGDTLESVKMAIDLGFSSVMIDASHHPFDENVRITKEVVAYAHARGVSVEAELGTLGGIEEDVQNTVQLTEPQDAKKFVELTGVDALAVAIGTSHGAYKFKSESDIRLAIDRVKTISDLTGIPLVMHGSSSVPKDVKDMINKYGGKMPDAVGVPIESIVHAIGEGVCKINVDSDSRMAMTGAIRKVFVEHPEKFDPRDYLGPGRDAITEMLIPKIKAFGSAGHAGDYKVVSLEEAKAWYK
#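 40 nM FBPA preincubated 10 min at RT with compound (up to 57.5 uM final), then substrate plus GAPDH/TPI/NAD/arsenate coupling and diaphorase/resazurin added. Fluorescence read after 20 min at RT, 525/598 nm.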
# LmPK inhibitor: inhibitors of Leishmania mexicana pyruvate kinase. 290,000 tested, 0.37% active. AID 1721. Q27686. purified LmPK, Kinase-Glo ATP luminescence, 1 h. Potency, µM (doses to about 57.5 µM), for inactives: at the top dose activity change, negative = inhibition, usual class: inhibitors
#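 Kinase-Glo luminescence read after 1 h RT reaction of 0.1 nM LmPK with 0.5 mM PEP and 0.1 mM ADP. Activity scaled between uninhibited and enzyme-free controls.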
# Giardia growth: inhibitors of Giardia lamblia growth; shares compounds with Giardia FBPA inh-1; Giardia lamblia trophozoite growth inhibition; Potency, µM (titrated, usually from 57.5 µM), for the others: at the highest dose activity change, negative = inhibition, most hits filed as inhibitors; 1,500 tested, 5% active; AID 2785;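 note: trophozoites exposed to compound for 48 h at 37 °C; nearly all actives have a fitted effect of over 70% in size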
# Mammal cell tox: counter-screen for Giardia aldolase inhibitors: mammalian cell toxicity; 1,500 tested, 4% active; shares compounds with Giardia FBPA inh-1; Potency, µM (series often up to 57.5 µM), for the others: top-dose viability change, negative = toxicity, hits mostly inhibitors; mammalian cell viability counter-screen, qHTS;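 note: Chinese hamster ovary cells used as mammalian cytotoxicity surrogate; viability measured as cellular ATP by luminescence; compound exposure lasted 48 h before reading; nearly all actives have a fitted effect of over 60% in size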
# Giardia FBPA inh-2: confirmation of Giardia fructose-bisphosphate aldolase inhibitors; shares compounds with Giardia FBPA inh-1; purified Giardia aldolase enzyme activity, qHTS; Potency, µM (top dose mostly 57.5 µM), for the others: at the top dose activity change, negative = inhibition, actives largely listed as inhibitors; 1,500 tested, 5% active; AID 2787; note: nearly all actives have a fitted effect of over 45% in size
# Rabbit FBPA inh: blocks rabbit muscle aldolase in Giardia aldolase selectivity test; AID 2794; shares compounds with Giardia FBPA inh-1; 1,500 tested, 4% active; Rabbit muscle FBPA enzyme inhibition, selectivity counter-screen; Potency, µM (highest dose often 57.5 µM), without a hit: at the highest dose activity, negative = inhibition, usual class: inhibitors; note: nearly all actives have a fitted effect of over 60% in size
# GAPDH coupling: GAPDH inhibition flagged for Giardia aldolase hits | shares compounds with Giardia FBPA inh-1 | GAPDH coupling enzyme counterscreen, biochemical, qHTS | Potency, µM (highest dose often 57.5 µM), inactives show at the top dose activity change, negative = inhibition, hits mostly inhibitors | 1,500 tested, 6% active; note: nearly all actives have a fitted effect of over 55% in size
# * marks the source's active call; other numbers are inactive results; ? = inconclusive; . = not tested or not shown; [ ] = another dose, or the depositor's remark. Unless noted, calls come from the whole dose curve; as a rule, active = well fitted curve in the direction sought with a large enough effect; inconclusive = small, poorly fitted or top-dose-only effect, or another doubt; inactive = no such curve, though single readings can be large; an effect the other way counts as inactive or inconclusive. % is set by controls: 0 for no effect and ±100 for the full control effect; potency is the fitted concentration of half-maximal effect.
SMILES,RE007 growth inh,Sm TGR inh,Tb PYK inh,Giardia FBPA inh-1,LmPK inhibitor,Giardia growth,Mammal cell tox,Giardia FBPA inh-2,Rabbit FBPA inh,GAPDH coupling
Cc1ccc(C(=O)NCC(=O)OCC(=O)c2ccc3c(c2)NC(=O)CO3)cc1C,-19%,-15%,6%,9%,-4%,.,.,.,.,.
COc1cccc(-n2c(CN3CCN(Cc4ccccc4)CC3)nc3ccc([N+](=O)[O-])cc3c2=O)c1,.,-22%,.,-16%,-1%,.,.,.,.,.
CCCCC(=O)OC1CCC2C3CCc4cc(O)ccc4C3CCC12C (configuration not stated),-16%,.,6%,.,.,.,.,.,.,.
CCCCNCCOCCOc1ccc(C)cc1[N+](=O)[O-],-18%,-37%,3%,-26%,0%,.,.,.,.,.
COc1cc(C(=O)O/N=C2/C=C(C)C(=O)C=C2C)cc(OC)c1OC,-12%,-9%,-4%,6.3µM*,1%,5%[10.4 µM],-29%,14µM*,6.3µM*,3.2µM*
COc1ccccc1OCC#CCN1CCOCC1,-1%,11µM*,36%,11µM*,0%,5%[10.4 µM],0%,1%,2%,14%
Cc1c(Br)c(=O)oc2c(Br)c(O)c(O)cc12,-10%,-21%,-4%,?,4%,-5%[38.3 µM],-20%,?,?,-5%
CCOC(=O)c1cnc(-c2ccccc2)nc1N1CCOCC1,-3%,-2%,30%,1%,3%,.,.,.,.,.
COc1ccc(OC)c(NC(=O)C2C3CCC(C3=C(C)C)C2C(=O)O)c1 (configuration not stated),-10%,-25%,8%,3.5µM*,1%,-8%[38.3 µM],-6%,?,?,?
O=C(NCc1cccc(Cl)c1)NCc1cccc(Cl)c1,1%,3%,-5%,3%,-2%,.,.,.,.,.
CCOc1ccc(Oc2nc(N(CC)CC)nc(N3CCOCC3)n2)nn1,-16%,2%,2%,1%,0%,.,.,.,.,.
CNC1(C(N)=O)CCNCC1,.,-18%,0%,7%,-4%,.,.,.,.,.
O=C(C(Cc1ccccc1)NS(=O)(=O)c1ccc(F)cc1)N1CCC2(CC1)OCCO2 (configuration not stated),0%,0%,2%,1%,10%,.,.,.,.,.
CCNC(=O)COC(=O)/C=C/c1cccs1,12%,-1%,0%,6%,4%,.,.,.,.,.
COc1ccc(N2C(=O)C3CC(C)=C(C)CC3C2=O)c(OC)c1 (configuration not stated),-6%,3%,-1%,6%,-3%,.,.,.,.,.
Cn1ncc(C(N)=O)c1NC(=S)NC(=O)c1ccc(Br)o1,-16%,-2%,-6%,16µM*,0%,-7%[10.4 µM],-9%,1%,5%,8%
C/C(CC1CC(C)(C)OC1=O)=N\NC(N)=S (configuration not stated),24%,3%,-2%,20µM*,1%,-29%,-12%,5%,5%,3%
Cc1cc(C)nc(N/N=C/c2ccccc2OCC(=O)O)n1,-2%,-1%,-4%,5µM*,0%,10%[38.3 µM],-3%,-1%,-2%,-14%
CCC(C)(C)NC(=O)CN(C(=O)CCC(=O)Nc1ccccn1)c1ccc(F)c(Cl)c1,5%,4%,-1%,-5%,3%,.,.,.,.,.
